Laboratory results reported in PubChem BioAssay (NCI).
About 83,000 compounds went through this panel and 20% of them were active in at least one assay; those are over-represented in the sample as a whole.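 Step 1: grow cells in 96-well plates. Step 2: add test compound at a single concentration. Step 3: incubate 48 h. Step 4: record percent growth.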 Values without a mark were called inactive. Activity calls are given as the source filed them. How the source made its calls: active means growth percent below 10; inactive means the rest.

System: HL-60(TB) leukemia
Assay: NCI-60 one-dose screen, 48 h (100 = growth as untreated, 0 = no growth, -100 = all killed)
Details: 10 µM unless noted

Row | SMILES | growth
1 | CN(C)CCn1c2ccccc2c2nc3ccc([N+](=O)[O-])cc3nc21 | 5.67% (active)
2 | N#Cc1ccc(-c2nn(-c3ccc(C(=O)O)cc3)cc2CNc2cccc(Br)c2)cc1 | 47%
3 | N#Cc1c(-c2ccccc2Cl)cc(-c2c[nH]c3ccccc23)[nH]c1=O | 68.4%
4 | O=C1S/C(=C\c2ccc([N+](=O)[O-])cc2)C(=O)N1CCN1CCCCC1 | 98.6%
5 | O=C(N/N=C/c1ccc(B(O)O)o1)c1[nH]c2ccc(Br)cc2c1-c1ccccc1 | -29.3% (active)
6 | C=C(c1ccc(OC)c(N)c1)c1cc(C)nc2ccccc12 | -22.8% (active)
7 | O=C(Nc1ccc(OCC(=O)c2ccc(Cl)cc2)cc1)Nc1ccc(Cl)c(C(F)(F)F)c1 | 12.5%
8 | COc1ccc(NC(=O)NN2C(=O)c3ccccc3N(C)C2c2ccc(OC)cc2)cc1 (centres undefined) | 101%
9 | O=C(NN1C(=O)/C(=C/C=C/c2ccc([N+](=O)[O-])o2)SC1=S)c1ccncc1 | -30.4% (active)
10 | Cc1cc2nc3c4ccccc4n(CC4=NCCN4)c3nc2cc1C | -55.6% (active)
11 | CN(C)CCOc1ccc(C(=O)C2[C@H](c3ccc(Cl)cc3)[C@@H](c3ccccc3)NC23C(=O)Nc2ccccc23)cc1 (some centres undefined) | 35.1%
12 | Cc1ccc2nc(-c3ccc(-c4nnc(SCC(=O)Nc5ccc(Cl)cc5)o4)cc3)[nH]c2c1 | 53.8%
13 | Cc1cccc(-c2nc(Nc3cccc(S(N)(=O)=O)c3)c3ccccc3n2)c1 | 44.9%
14 | Cn1cc(-c2nc(N)nnc2-c2c[nH]c3ccc(F)cc23)c2cc(Br)cnc21 | -34% (active)
